Sampled rows, rich in hits. Any-hit rate of the full collection: about 21%.
NS1 function inh – qHTS Assay for Inhibitors of Influenza NS1 Protein Function | Potency, µM (top dose mostly 46.1 µM), without a hit: top-dose activity, positive = more growth | 270,000 tested, 0.4% active | AID 2326, 2010; calls by dose curve; note: potency is the fitted concentration of half-maximal effect; actives are rising curves; nearly all actives have a fitted effect of over 50% in size
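A cell-based growth assay was used: compounds that relieve NS1-induced slow growth of budding yeast raise OD600. Assay medium was yeast nitrogen base with ammonium sulphate and -URA supplement, pH 6.0, with 2% galactose.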
Cycloheximide cs – Cycloheximide Counterscreen for Small Molecule Inhibitors of Shiga Toxin; 300,000 tested, 12% active; max response, %; cell reporter, cycloheximide protein synthesis inhibition counterscreen; in the data active = max response mostly above about 13%, no sharp cut-off; inactive = mostly below about 14%; note: read at 38.3 µM for the half of the compounds with a filed dose; 0% is about no effect
Shiga inhibitor – A qHTS for Small Molecule Inhibitors of Shiga Toxin. inhibition, % at 38.7 µM. AID 2315, 2010. 290,000 tested, 9.2% active. Vero cells, Shiga toxin protein synthesis inhibition reporter; in the data active = inhibition mostly above about 28%, no sharp cut-off; inactive = mostly below about 43%; note: 0% is about no effect
Pf growth 48h – Primary qHTS for delayed death inhibitors of the malarial parasite plastid, 48 hour incubation. 310,000 tested, 5.9% active. AID 504832, 2011. P. falciparum luciferase growth in erythrocytes, 48 h. Potency, µM (doses to about 28.7 µM), for inactives: at the highest dose activity change, negative = inhibition, most hits filed as inhibitors; note: potency is the fitted concentration of half-maximal effect; % is set by controls: 0 for no effect and ±100 for the full control effect
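In quantitative HTS format, infected erythrocytes bearing luciferase-reporter parasites were treated for a single generation at 37 C. Luminescence after adding detection reagent served as the growth measure.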
Pf growth 96h – Primary qHTS for delayed death inhibitors of the malarial parasite plastid, 96 hour incubation; P. falciparum luciferase reporter growth, 96 h; Potency, µM (doses to about 28.7 µM), for inactives: at the highest dose activity change, negative = inhibition, hits mostly inhibitors; 320,000 tested, 6.9% active; AID 504834, 2011; note: potency is the fitted concentration of half-maximal effect; % is set by controls: 0 for no effect and ±100 for the full control effect
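Two parasite generations (96 h, 37 C, 5% CO2) of compound exposure in infected erythrocytes (0.05% parasitemia, 2% hematocrit). Luciferase-reporter P. falciparum; decreased luminescence indicates inhibited growth, aimed at apicoplast-acting delayed death.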
Active calls of the source: *; [ ] = another dose, or the depositor's remark. Unless noted, calls come from the whole dose curve; as a rule, active = well fitted inhibition curve with a large enough effect; inconclusive = small, poorly fitted or top-dose-only effect, or another doubt; inactive = no such curve, though single readings can be large or run the other way.

C[C@]12C=CC(=O)C=C1CC[C@@H]1[C@@H]2C(=O)C[C@@]2(C)[C@H]1CC[C@]2(O)C(=O)COC(=O)CCC(=O)O was read as NS1 function inh 0.3%, Cycloheximide cs -3.5, Shiga inhibitor -5.2, Pf growth 48h 10.0% and Pf growth 96h -4.8%.
For O=C(c1cc2ccc([N+](=O)[O-])cc2oc1=O)N1CCOCC1 the results were Cycloheximide cs 0.7, Shiga inhibitor -3.6, Pf growth 48h -13.8% and Pf growth 96h -8.2%.
O=C(NC1CCCCC1)C(c1ccco1)N(C(=O)c1csnn1)c1cccc(F)c1 (configuration not stated) was read as NS1 function inh 3.6%, Cycloheximide cs -3.7, Shiga inhibitor -18.0, Pf growth 48h -14.6% and Pf growth 96h 11.7%.
`CS(=O)(=O)N(Cc1ccccc1)c1ccc(C(=O)N2CCc3ccccc3C2)cc1` gave NS1 function inh 0.3%, Cycloheximide cs -5.7, Shiga inhibitor -22.9, Pf growth 48h -4.6% and Pf growth 96h 2.3%.
For CC(=Nc1ccccc1N)c1c(O)n(C)c(=O)n(C)c1=O the results were NS1 function inh -19.9%, Cycloheximide cs 23.6*, Shiga inhibitor 71.5*, Pf growth 48h 123.1% and Pf growth 96h inconclusive.
For Cc1ccc(C)c(S(=O)(=O)C(C#N)c2nc3ccccc3nc2N2CC(C)OC(C)C2)c1 (configuration not stated) the results were NS1 function inh -9.7%, Cycloheximide cs 2.7, Shiga inhibitor 21.0, Pf growth 48h 13.1µM* and Pf growth 96h -23.6%.
For O=C(c1[nH]nc2c1CCc1ccccc1-2)N1CCN(Cc2ccc3c(c2)OCO3)CC1 the results were NS1 function inh 1.9%, Cycloheximide cs 15.0, Shiga inhibitor -7.0, Pf growth 48h 8.28µM* and Pf growth 96h inconclusive.
`O=C(c1ccccc1)c1cn(CC(=O)N2CCOCC2)c2ccccc12` gave NS1 function inh -2.4%, Cycloheximide cs 2.9, Shiga inhibitor 8.7, Pf growth 48h 10.7% and Pf growth 96h 6.1%.
For O=C(NCCc1c[nH]c2ccccc12)C(=O)NCC(c1cccnc1)N1CCN(c2ccccc2)CC1 (configuration not stated) the results were NS1 function inh -5.3%, Cycloheximide cs -3.7, Shiga inhibitor 33.4, Pf growth 48h 13.1µM* and Pf growth 96h 8.28µM*.
Screening CCN1CCN(S(=O)(=O)c2ccc(Cl)c(C(=O)Nc3ccccc3N3CCOCC3)c2)CC1 returned Pf growth 48h inconclusive and Pf growth 96h -9.1%.
C/C(=N/NC(=O)c1ccoc1C)C12CC3CC(CC(C3)C1)C2 was read as NS1 function inh 7.2%, Cycloheximide cs 38.6*, Shiga inhibitor 5.2 and Pf growth 48h 96.2%.
`CN1CCN(c2ccc(C(F)(F)F)cc2N)CC1` gave Cycloheximide cs 28.0, Shiga inhibitor 27.3, Pf growth 48h 58.1% and Pf growth 96h 64.2%.
For O=C(COC(=O)c1cc(=O)[nH]c2ccccc12)Nc1ccc(Cl)cn1 the results were Pf growth 48h 8.1% and Pf growth 96h 12.3%.
`Cc1ccc(C)c(-c2csc(N/N=C/c3ccco3)n2)c1` gave Cycloheximide cs 16.5, Shiga inhibitor 94.8*, Pf growth 48h inconclusive and Pf growth 96h 21.8%.
`CCN(Cc1ccccc1)C(=O)Cc1c[nH]c2ccccc12` gave NS1 function inh -1.0%, Cycloheximide cs 5.8, Shiga inhibitor -2.2, Pf growth 48h inconclusive and Pf growth 96h inconclusive.
O=C(CSc1ncccn1)Nc1cc(Cl)ccc1[N+](=O)[O-] was read as Cycloheximide cs 22.6*, Shiga inhibitor 19.3, Pf growth 48h 12.4% and Pf growth 96h -12.4%.
O=C(N/N=C/c1cc2ccccc2nc1Cl)c1ccncc1 was read as Cycloheximide cs 1.3, Shiga inhibitor -27.3, Pf growth 48h -22.1% and Pf growth 96h 21.4%.
For Cn1c(=NC(=O)c2ccccc2[N+](=O)[O-])sc2cc(S(C)(=O)=O)ccc21 the results were NS1 function inh 19.1%, Cycloheximide cs 64.2*, Shiga inhibitor 50.5*, Pf growth 48h 148.7% and Pf growth 96h 306.6%.
`Cc1noc(C)c1-c1ccc2ncnc(NCC3CCCCN3C)c2c1` (configuration not stated) gave Cycloheximide cs -7.2, Shiga inhibitor -2.3, Pf growth 48h 4.15µM* and Pf growth 96h 2.33µM*.
Brc1ccc(CSc2ncnc3nc[nH]c23)cc1 was read as NS1 function inh inconclusive, Cycloheximide cs 15.9*, Shiga inhibitor 17.6, Pf growth 48h 32.3% and Pf growth 96h -40.7%.
`CCOc1ccc(-c2cc3nc(C4CCN(C(=O)OC(C)(C)C)CC4)c(C(=O)O)cn3n2)cc1` gave NS1 function inh 26.1%, Cycloheximide cs 23.9*, Shiga inhibitor -5.2, Pf growth 48h 0.465µM* and Pf growth 96h inconclusive.
`CCn1c(C(=O)Nc2ccsc2C(=O)OC)cc2sc(Cl)cc21` gave NS1 function inh -63.2%, Cycloheximide cs -7.9, Shiga inhibitor -12.9 and Pf growth 96h inconclusive.
For COC(=O)c1ccccc1Oc1ccc(NC(=O)c2ccco2)cc1 the results were NS1 function inh -50.6%, Cycloheximide cs 11.0, Shiga inhibitor 38.9, Pf growth 48h 1.5%[0.00184 µM] and Pf growth 96h inconclusive.
O=C(NC(CO)C(=O)OCc1ccccc1)OCc1ccccc1 (configuration not stated) was read as Pf growth 48h 33.0% and Pf growth 96h 24.7%.
For Cc1ccc(NC(=O)NC2=NN(c3ccccc3)C(=O)/C2=C2/CCCN2C)cc1 the results were NS1 function inh 14.4%, Cycloheximide cs 27.0*, Shiga inhibitor 89.6*, Pf growth 48h 206.5% and Pf growth 96h 52.5%.
For CC(=O)c1cc(-c2ccccc2)n(CC(=O)NC(C)(C)C)c1C the results were Cycloheximide cs 0.6, Shiga inhibitor 11.9, Pf growth 48h -0.4% and Pf growth 96h 13.1µM*.
`CCOc1cc(CNCC(O)c2ccccc2)cc(Cl)c1OC` (configuration not stated) gave NS1 function inh -1.8%, Cycloheximide cs -2.3, Shiga inhibitor -14.1, Pf growth 48h inconclusive and Pf growth 96h 298.5%.
Cc1ccccc1C(=O)NCCNC(=O)c1ccco1 was read as NS1 function inh -0.8%, Cycloheximide cs 1.0, Shiga inhibitor 1.2, Pf growth 48h 11.7% and Pf growth 96h 44.4%.
For CCOC(=O)c1c(C)oc(/N=C/c2ccccc2O)c1C#N the results were NS1 function inh -1.7%, Cycloheximide cs -4.0, Shiga inhibitor -11.1, Pf growth 48h -8.4% and Pf growth 96h inconclusive.
Screening COc1cc(C(=O)NCC(c2cccnc2)N2CCN(c3ccccc3)CC2)cc(OC)c1OC (configuration not stated) returned NS1 function inh -12.5%, Cycloheximide cs -1.4, Shiga inhibitor -5.8, Pf growth 48h 13.1µM* and Pf growth 96h inconclusive.

High-throughput results from PubChem.
